Structures are written as SMILES. The panel holds about 83,000 compounds, 20% with a hit somewhere; the sample as a whole holds those more often.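 Growth was measured after 48 h exposure to one concentration of compound in 96-well plates. Values under 10 count as active.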 Unmarked numbers belong to inactive results. Active and inactive are the calls of the source.

Some test systems named below: SK-MEL-2 melanoma; EKVX NSCLC; SN12C renal; UO-31 renal; TK-10 renal; ACHN renal; CAKI-1 renal; A498 renal; CCRF-CEM leukemia; MOLT-4 leukemia.
What all share (test): NCI-60 one-dose screen, 48 h (100 = growth as untreated, 0 = no growth, -100 = all killed)
What all share (settings): 10 µM unless noted

With `NC(=O)NCC1CCCCC1`, the growth in the assay on SK-MEL-2 melanoma is 105%; with EKVX NSCLC, 96.6%; in the assay on SN12C renal, 106%; with UO-31 renal it was 92.9%; with TK-10 renal, 95.5%; in the assay on ACHN renal, 106%. For the same compound, the growth with CAKI-1 renal was 89.3%; with A498 renal, 104%; in the assay on CCRF-CEM leukemia, 99.3%; in the assay on MOLT-4 leukemia, 91.9%.
Take `O=[N+]([O-])c1cc(S(=O)(=O)c2ccc(F)c([N+](=O)[O-])c2)ccc1F`: the growth was 112% with SK-MEL-2 melanoma; 117% in the assay on EKVX NSCLC; 108% in the assay on SN12C renal; 86.1% in the assay with UO-31 renal; 119% with TK-10 renal; 97.1% in the assay with ACHN renal. The growth was 109% in the assay on CAKI-1 renal, 107% with A498 renal, 46.2% in the assay on CCRF-CEM leukemia and 23.2% in the assay with MOLT-4 leukemia.
For `Nc1ccccc1NC(=O)c1ccc(CN2CCC/C(=C\c3ccccn3)C2=O)cc1`, the growth in the assay with SK-MEL-2 melanoma is 27%; in the assay on EKVX NSCLC, 33.2%; in the assay with SN12C renal, 48.2%; with UO-31 renal, 25.4%; in the assay with TK-10 renal, 14.2%; with ACHN renal it was 20.6%. The growth in the assay on CAKI-1 renal was 17.7%; with A498 renal, 7.96% (active); with CCRF-CEM leukemia, 16.7%; with MOLT-4 leukemia, 7.84% (active).
For the compound `CN(C)c1ccc(-c2ccc(-c3ccc(C(=N)N)c(F)c3)s2)cc1`, the growth with SK-MEL-2 melanoma is -0.355% (active); in the assay on EKVX NSCLC it was -73.6% (active); with SN12C renal, -76.5% (active); in the assay with UO-31 renal, -92.6% (active); in the assay on TK-10 renal, -85.5% (active); with ACHN renal, -95.8% (active). Further, the growth in the assay on CAKI-1 renal is -87.9% (active); with A498 renal, 4.91% (active); in the assay with CCRF-CEM leukemia, -37.4% (active); in the assay with MOLT-4 leukemia, -19.3% (active).
For the compound `CCCCCCCC(=O)SCC/C=C/[C@@H]1CC(=O)NCc2cccc(n2)CN(Cc2ccc(Cl)cc2)CC(=O)N[C@@H](C(C)C)C(=O)O1`, the growth in the assay on SK-MEL-2 melanoma was 1.04% (active); with EKVX NSCLC, 32.5%; in the assay on SN12C renal, 21.6%; with UO-31 renal, -5.27% (active); in the assay with TK-10 renal, -6.26% (active); in the assay on ACHN renal, -15.5% (active). Further, the growth was -7.97% (active) in the assay on CAKI-1 renal, -54% (active) in the assay on A498 renal, 7.54% (active) with CCRF-CEM leukemia and 3.43% (active) in the assay on MOLT-4 leukemia.
For the compound `Cn1cc(-c2nc(-c3cn(C)c4ncccc34)cs2)c2cc(F)ccc21`, the growth is 31.1% in the assay on SK-MEL-2 melanoma; 55.3% with EKVX NSCLC; 46% in the assay with SN12C renal; 51.1% in the assay on UO-31 renal; 46.3% with TK-10 renal; 47.4% with ACHN renal. The growth in the assay with CAKI-1 renal was 20.8%; in the assay with A498 renal, 44.8%; in the assay on CCRF-CEM leukemia, 40%; in the assay with MOLT-4 leukemia, 35.6%.
In the case of `Brc1ccc(Cn2nnnc2-c2ccn(-c3ccccc3)n2)cc1`, the growth in the assay with SK-MEL-2 melanoma is 63.5%; in the assay on EKVX NSCLC it was 69.8%; with SN12C renal it was 68.5%; in the assay on UO-31 renal, 69.2%; in the assay on TK-10 renal, 77.6%; with ACHN renal it was 70.7%. The growth was 58.2% with CAKI-1 renal, 52.5% with A498 renal, 56.7% in the assay on CCRF-CEM leukemia and 52.4% in the assay on MOLT-4 leukemia.
On to `CCc1nnc(NC(=O)c2ccoc2COc2ccccc2)s1`, for which the growth is 54.3% in the assay on SK-MEL-2 melanoma; 58.2% with EKVX NSCLC; 55.7% in the assay on SN12C renal; 60.7% in the assay with UO-31 renal; 108% in the assay with TK-10 renal; 64.8% in the assay on ACHN renal. Also, the growth in the assay on CAKI-1 renal is 41.9%; in the assay on A498 renal, 59.2%; in the assay on CCRF-CEM leukemia it was 39.3%; in the assay on MOLT-4 leukemia, 25.3%.
With `Oc1ccccc1/C=N\NC(=S)Nc1ccc(F)cc1`, the growth in the assay with SK-MEL-2 melanoma is 18.5%; in the assay on EKVX NSCLC it was 29.8%; in the assay with SN12C renal it was 36.6%; in the assay with UO-31 renal, 7.46% (active); with TK-10 renal, 49.1%; in the assay with ACHN renal it was 13.8%. Besides, the growth is -4.58% (active) with CAKI-1 renal, 91.9% with A498 renal, 14% with CCRF-CEM leukemia and 7.67% (active) with MOLT-4 leukemia.
Take `Cn1cc(-c2csc(-c3cn(C(=O)OC(C)(C)C)c4ccccc34)n2)c2cccnc21`: the growth in the assay on SK-MEL-2 melanoma was 66.3%; in the assay on EKVX NSCLC, 72.3%; with SN12C renal it was 87.6%; in the assay with UO-31 renal, 73.7%; in the assay on TK-10 renal, 102%; in the assay on ACHN renal, 77.5%. Besides, the growth was 58.7% in the assay with CAKI-1 renal, 79.7% with A498 renal, 56.8% in the assay on CCRF-CEM leukemia and 50% in the assay with MOLT-4 leukemia.
`O=C1C=Cc2ncccc2C1=O`: the growth with SK-MEL-2 melanoma is 114%; in the assay with EKVX NSCLC it was 64.7%; in the assay with SN12C renal, 65.2%; with UO-31 renal, 68.3%; with TK-10 renal it was 111%; in the assay with ACHN renal, 76.1%. In addition, the growth was 81.2% in the assay with CAKI-1 renal, 125% in the assay on A498 renal, -37.5% (active) in the assay with CCRF-CEM leukemia and 0.968% (active) in the assay with MOLT-4 leukemia.
In the case of `N#CC1c2ccccc2-c2ccccc2N1C(=O)c1ccccc1` (stereo not given), the growth in the assay with SK-MEL-2 melanoma is 72.7%; with EKVX NSCLC, 29.5%; in the assay on SN12C renal it was 33.3%; in the assay with UO-31 renal, 42.5%; in the assay with TK-10 renal, 63.9%; in the assay with ACHN renal, 30.1%. Further, the growth is 37.4% in the assay on CAKI-1 renal, 8.67% (active) with A498 renal, 41.7% in the assay with CCRF-CEM leukemia and 35.8% in the assay with MOLT-4 leukemia.
Consider `CC1(n2nnnc2N2CCCN(c3ncccc3N)CC2)CCC1`, for which the growth is 110% with SK-MEL-2 melanoma; 97.5% in the assay on EKVX NSCLC; 95.7% in the assay with SN12C renal; 92.4% with UO-31 renal; 99% with TK-10 renal; 99.2% in the assay with ACHN renal. In addition, the growth in the assay on CAKI-1 renal is 90.7%; in the assay on A498 renal it was 93.3%; with CCRF-CEM leukemia it was 103%; in the assay with MOLT-4 leukemia, 99.3%.
As to `Brc1ccc2[nH]cc(-c3nc(-c4c[nH]c5ncccc45)cs3)c2c1`, the growth in the assay with SK-MEL-2 melanoma was 36.3%; in the assay on EKVX NSCLC it was 43.9%; in the assay with SN12C renal it was 49.8%; in the assay on UO-31 renal it was 19.2%; with TK-10 renal, 30.1%; with ACHN renal, 15.9%. For the same compound, the growth in the assay on CAKI-1 renal was 7.49% (active); with A498 renal, 43.6%; with CCRF-CEM leukemia, 29.7%; in the assay on MOLT-4 leukemia, 18.4%.
As to `COc1cccc(-c2nn(-c3ccccc3)cc2-c2ccnc(NCCNS(=O)(=O)c3ccc(C(F)(F)F)cc3)c2)c1`, the growth is -11.3% (active) in the assay with SK-MEL-2 melanoma; 29.4% with EKVX NSCLC; -36.1% (active) in the assay with SN12C renal; 11.7% in the assay with UO-31 renal; 27.3% in the assay on TK-10 renal; 8.66% (active) with ACHN renal. Further, the growth with CAKI-1 renal is 16.8%; in the assay with A498 renal, 4.35% (active); in the assay with CCRF-CEM leukemia, 8.23% (active); in the assay on MOLT-4 leukemia it was -16.7% (active).
With `CCN(CC)CCCCCNc1cc(OC(=O)c2ccccc2)cc2cccnc12`, the growth with SK-MEL-2 melanoma is 140%; in the assay with EKVX NSCLC, 102%; in the assay with SN12C renal, 95%; with UO-31 renal it was 92.5%; in the assay with TK-10 renal it was 145%; in the assay with ACHN renal it was 96.6%. The growth in the assay with CAKI-1 renal is 91%; in the assay on A498 renal, 81.1%; with CCRF-CEM leukemia, 93.9%; in the assay with MOLT-4 leukemia, 55.4%.
For `Cn1c2c(Cl)c(Cl)ccc2c2c(C#N)c[nH]c(=O)c21`, the growth was 97.3% in the assay with SK-MEL-2 melanoma; 98.9% in the assay with EKVX NSCLC; 95.9% with SN12C renal; 89.9% with UO-31 renal; 119% in the assay on TK-10 renal; 93.4% in the assay on ACHN renal. Besides, the growth in the assay with CAKI-1 renal is 71.1%; in the assay with A498 renal it was 89.5%; in the assay on CCRF-CEM leukemia, 39.2%; in the assay with MOLT-4 leukemia it was 95.7%.
Regarding `CCOC(=O)N1CCN(CCCCOc2ccc(C(C)(C)CC)cc2)CC1`, the growth in the assay with SK-MEL-2 melanoma was 95.8%; with EKVX NSCLC, 99.1%; in the assay on SN12C renal, 95.7%; in the assay on UO-31 renal, 83.1%; in the assay with TK-10 renal, 120%; with ACHN renal, 97.3%. Also, the growth in the assay with CAKI-1 renal is 85.8%; in the assay on A498 renal, 108%; with CCRF-CEM leukemia, 73%; in the assay with MOLT-4 leukemia it was 67.2%.
For the compound `C=C(C)[C@@H]1CC[C@]2(C=O)CC[C@]3(C)[C@H](CC[C@@H]4[C@@]5(C)C/C(=C/c6cccnc6)C(=O)C(C)(C)[C@@H]5CC[C@]43C)[C@@H]12`, the growth in the assay with SK-MEL-2 melanoma was 88.5%; in the assay with EKVX NSCLC, 88.5%; in the assay on SN12C renal, 77.1%; with UO-31 renal, -33.9% (active); in the assay with TK-10 renal, 134%; with ACHN renal, 61.6%. Also, the growth with CAKI-1 renal was 50.1%; in the assay with A498 renal it was 98.3%; in the assay on CCRF-CEM leukemia, 27.7%; in the assay on MOLT-4 leukemia, 49.9%.
As to `Cc1cc(C)c(NC(=O)c2sc3nc4c(cc3c2N)CCCC4)c(C)c1`, the growth with SK-MEL-2 melanoma was 16.8%; with EKVX NSCLC it was 76.7%; in the assay with SN12C renal, 50%; in the assay with UO-31 renal it was 62.1%; with TK-10 renal it was 64.7%; with ACHN renal, 55.8%. Besides, the growth in the assay with CAKI-1 renal was 53.1%; in the assay on A498 renal it was 12.7%; in the assay with CCRF-CEM leukemia it was 20.4%; with MOLT-4 leukemia, 29.9%.
For `Cc1cc(N=O)cc(C(C)(C)C)c1O`, the growth with SK-MEL-2 melanoma is 85.2%; in the assay on EKVX NSCLC, 95.4%; in the assay with SN12C renal, 101%; with UO-31 renal, 92.3%; with TK-10 renal, 94.1%; in the assay with ACHN renal, 108%. The growth was 86.1% in the assay on CAKI-1 renal, 74.3% in the assay with A498 renal, 82.5% in the assay with CCRF-CEM leukemia and 94.2% in the assay with MOLT-4 leukemia.

The values above are taken from PubChem BioAssay (NCI).
